Source: PubChem
Peg3 prom inh: Peg3 promoter-driven luciferase inhibitors, primary screen, cell-based, HeLa, luciferase luminescence; HeLa PEG-Prom luciferase reporter, overnight; inhibition, % at 20 µM; 1.7% of 360,000 active; AID 588405, 2011;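 active means inhibition of at least 50% at 20 µM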
HIF-2a block: HIF-2a reporter inhibitors, primary screen, luminescence, 786-0 RCC cells | 0.72% of 360,000 active | 786-0 RCC cells HIF-2a reporter, luciferase luminescence, overnight | AID 624352, 2012 | inhibition, % at 18.8 µM;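 active means inhibition of the luminescence signal of 40% or more relative to plate controls, in a single-dose primary screen at 18.75 µM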
TWEAK Fn14 block: inhibitors of TWEAK-Fn14 signaling, primary screen, luciferase reporter cells, uHTS; TWEAK-stimulated Fn14 reporter cells, luciferase luminescence, 8 h; 2% of 360,000 active; AID 1159606, 2016; inhibition, % at 10 µM; in the data active means inhibition above about 50%
CF NFkB block: inhibitors of PAF-induced NF-kB signaling, primary screen, cell-based, GFP fluorescence, uHTS. KKLEB NF-kB-GFP reporter, GFP fluorescence overnight. inhibition, % at 5 µM. 0.86% of 360,000 active. AID 588850, 2011;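 active means at least 50% inhibition at 5 µM, scaled per plate between neutral and stimulator controls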;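 further: PAF is a Pseudomonas aeruginosa culture filtrate used as stimulus; plate controls were PAF-stimulated DMSO wells for no effect and unstimulated DMSO wells for full effect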
KKLEB cytotox: cytotoxicity in KKLEB CF airway cells, primary screen, cytotoxicity control for CF NF-kB inhibitor project, cell-based, uHTS, fluorescence assay plates | 0.36% of 360,000 active | activity change (cytotoxicity), % at 5 µM | AID 602141, 2011 | KKLEB CF airway cells viability, ATPlite luminescence, overnight; active compounds read low; cells stimulated with P. aeruginosa culture filtrate;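 active means corrected activity change at or below -50% at 5 µM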
TROY signal inh: inhibitors of TROY-driven NF-kB signaling, primary screen, Q293 LMP1-TROYcd cells, NF-kB luciferase, uHTS. inhibition, % at 10 µM. Q293 LMP1-TROYcd NF-kB luciferase reporter, 4 h. 0.98% of 360,000 active;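 active means compounds whose plate-normalised and pattern-corrected inhibition of the luciferase reporter signal at the single screening dose is 50% or more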
* = called active by the depositor; . = no result given. Rows were chosen to be rich in hits. Some 4% of all compounds tested hit in one or more screens of this group.

SMILES	Peg3 prom inh	HIF-2a block	TWEAK Fn14 block	CF NFkB block	KKLEB cytotox	TROY signal inh
CCC(C)(C)C1CCc2[nH]nc(C(=O)NC(C)C)c2C1 (configuration not stated)	12	-9	4	8	15	9
COC(=O)c1ccccc1NC(=O)c1ccccc1OC	-26	-18	-3	14	-2	3
COc1cccc(C(=O)Nc2nc(-c3ccc(S(=O)(=O)N4CCOCC4)cc3)cs2)c1	68*	8	70*	-5	-13	64*
COc1cccc(/C=N/NC(=O)c2cc3c(OC)ccc(OC)c3[nH]2)c1O	52*	-16	-7	8	-8	-1
Cc1cc(C)c(C(O)c2ncc(-c3cccc(F)c3)[nH]2)c(C)c1 (configuration not stated)	10	11	-25	15	-7	7
C[C@@H]1CN([C@@H](C)CO)C(=O)CCCn2nncc2CO[C@H]1CN(C)S(=O)(=O)c1ccc(F)cc1	-2	1	-8	-10	10	3
Cc1ccc(NC(=O)c2cc3c(s2)CCCC3)cc1S(=O)(=O)Nc1ccccc1Cl	19	5	78*	13	-8	46
CCOc1cc(OCC)cc(C(=O)N2CCC[C@H]2C(=O)N2CCC[C@H]2C(=O)NCc2ccccn2)c1	.	3	13	.	.	7
OC(c1cc(-c2cccc(Cl)c2)nc2ccccc12)C1CCCCN1 (configuration not stated)	104*	-19	-1	41	-24	-19
CC(=O)c1cccc(NC(=O)c2cccc3c(-c4cnn(C)c4)coc23)c1	58*	-39	26	-30	4	-2
Cc1cc(C)n(-c2cccc(C(=O)O)c2)n1	5	11	80*	-7	-3	19
CCc1ccc(-c2nc(CN3CCC(C(=O)NCCN(CC)c4ccccc4)CC3)c(C)o2)cc1	108*	-49	-44	1	-9	20
Cc1ccc(Sc2cc(NCCCO)c([N+](=O)[O-])c3nonc23)cc1	21	-20	55*	-2	-8	21
c1ccc(-n2ncc3c(N4CCCCC4)ncnc32)cc1	-3	15	95*	-19	-37	71*
COC(=O)c1cscc1S(=O)(=O)Cc1ccccc1	0	0	23	5	2	-2
CN(CCOc1ccc(Cl)cc1)C(=O)c1cccc(S(=O)(=O)N2CCN(Cc3ccccc3)CC2)c1	22	4	57*	19	-4	39
C#Cc1cccc(Nc2nc(NCCOC)nc3ccsc23)c1	19	22	36	19	-9	18
COc1ccc(Br)c(Cn2c(C)c(C(=O)NCc3ccccc3C(F)(F)F)sc2=O)c1	14	6	13	20	-13	69*
CCOC(=O)c1ccc(N=c2sc(C(=O)OC)cc(=O)n2-c2ccc(C(=O)OCC)cc2)cc1	99*	39	54*	17	-19	20
O=C(Nc1cc(S(=O)(=O)Nc2ccc(Cl)cc2)ccc1O)c1ccc(S(=O)(=O)N2CCCCCC2)cc1	30	16	13	-2	-1	57*
CCOC(=O)N1CCN(S(=O)(=O)c2ccc(C(=O)Nc3nc4c(s3)CC(C)CC4)cc2)CC1 (configuration not stated)	34	1	-12	38	-62*	5
O=C(Cc1ccccc1F)Nc1nc(-c2ccc(F)c(F)c2)cs1	-115	-255	23	-24	8	72*
CC(C)(C)OC(=O)N1CCC(NC(=O)c2[nH]cnc2C(=O)Nc2ccccc2)CC1	52*	19	-2	11	-8	-11
Cc1ccc(C23CC4CC(CC(C(N)=O)(C4)C2)C3)cc1	-15	-12	25	-7	6	8
c1ccc(-c2cc(-c3nc(-c4ccccn4)no3)c3ccccc3n2)cc1	8	-17	22	-24	2	-4
SMILES	Peg3 prom inh	HIF-2a block	TWEAK Fn14 block	CF NFkB block	KKLEB cytotox	TROY signal inh
c1ccc2c(c1)nc(Nc1ccc(N3CCCCC3)cc1)c1nncn12	-52	-95	51*	-10	-6	36
Cc1ccc(F)cc1CNC(=O)c1cc(COc2ccc3ncccc3c2)on1	15	10	75*	30	-27	46
CCOP(=O)(OCC)C(NC(=O)C(F)(F)F)c1ccccc1 (configuration not stated)	4	15	8	-10	5	63*
COc1ccccc1N(C)S(=O)(=O)c1ccc(C(=O)OCC(=O)NCCC2=CCCCC2)cc1	8	26	54*	15	1	31
CSc1ccc(CN2CCC2(C)C(=O)Nc2cccc(Oc3ccccc3)c2)cc1 (configuration not stated)	18	13	-1	-1	-16	0
CCOc1cc(C#N)ccc1OCC(=O)N1CCN(C(=O)c2cccs2)CC1	28	18	11	-1	-12	-5
Cc1cccc(S(=O)Cc2ccc(C(=O)N3CCN(C(=O)c4ccco4)CC3)o2)c1 (configuration not stated)	-3	3	0	-44	9	6
COc1ccc(N2CCN(C(=O)Cn3ncc4c([nH]c5ccccc54)c3=O)CC2)cc1	53*	0	9	43	-9	-5
Cc1ccc(N=C2C(=O)Nc3ccccc32)cc1	6	11	-7	0	16	-47
CC(=C\c1ccccc1)/C=C1/SC(=S)N(CCCC(=O)O)C1=O	22	91*	20	-6	22	60*
CCC(C(=O)c1ccc(O)cc1)c1ccccc1 (configuration not stated)	31	8	-3	-23	6	14
COc1cc(NC(=O)c2cccc3c(-c4cnn(C)c4)coc23)cc(OC)c1OC	78*	-60	44	-6	-4	16
O=C(Nc1ccc(S(=O)(=O)N2CCCCC2)cc1)C1CC(=O)N(c2ccc(Cl)cc2)C1 (configuration not stated)	12	12	-8	7	2	5
